High-throughput results as filed in PubChem.
CBFb RUNX1 block: qHTS Assay for Compounds Blocking the Interaction Between CBF-beta and RUNX1 for the Treatment of Acute Myeloid Leukemia | AlphaScreen CBFb-His/RUNX1-biotin binding, biochemical | 230,000 tested, under 10 active | Potency, µM (doses to about 59.8 µM), without a hit: top-dose activity, negative = inhibition, usual class: inhibitors | AID 1477, 2009; further: % of control where 0% means no effect
Target sequence (Q01196 whole entry, looked up): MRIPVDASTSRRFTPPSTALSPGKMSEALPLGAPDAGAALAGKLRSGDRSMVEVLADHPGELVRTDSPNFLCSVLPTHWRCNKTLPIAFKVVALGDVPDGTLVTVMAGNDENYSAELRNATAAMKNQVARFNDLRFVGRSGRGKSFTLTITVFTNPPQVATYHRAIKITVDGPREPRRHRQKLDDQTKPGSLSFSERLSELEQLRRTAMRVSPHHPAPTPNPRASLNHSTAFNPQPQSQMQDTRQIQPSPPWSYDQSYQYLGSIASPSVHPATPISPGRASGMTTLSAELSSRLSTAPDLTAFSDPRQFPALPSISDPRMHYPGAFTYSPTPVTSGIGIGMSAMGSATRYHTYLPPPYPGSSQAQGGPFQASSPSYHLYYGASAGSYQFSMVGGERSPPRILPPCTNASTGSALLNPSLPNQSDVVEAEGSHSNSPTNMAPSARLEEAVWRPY
Target sequence (Q13951 whole entry, looked up): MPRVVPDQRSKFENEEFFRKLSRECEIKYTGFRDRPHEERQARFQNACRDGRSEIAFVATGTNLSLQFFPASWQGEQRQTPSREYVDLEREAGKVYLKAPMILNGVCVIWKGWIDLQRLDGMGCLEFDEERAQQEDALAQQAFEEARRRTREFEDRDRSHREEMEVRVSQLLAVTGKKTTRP
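Read-out: AlphaScreen. Format: His-CBF-beta with biotinylated RUNX1 (30 nM each) preincubated 20 min, compound 15 min, Ni-chelate plus streptavidin beads 90 min; room temperature throughout.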
VDR inhibitor: Inhibitors of the vitamin D receptor (VDR): qHTS. 400,000 compounds, 0.93% hits. Vitamin D3 receptor (Homo sapiens), P11473. AID 504847, 2011. Potency, µM, without a hit: max response, negative = inhibition, actives largely listed as inhibitors. VDR-SRC2-3 peptide fluorescence polarization, 2 h; further: potency means the concentration at half of the fitted maximal effect; on the % scale 0 is the no-effect control and ±100 the full control effect
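Fluorescence polarization assay of small-molecule disruption of VDR binding to coregulator peptide SRC2-3. Compounds and controls pin-transferred, then read after 2 h incubation at ambient room temperature.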
KCNH2 3.1 block: qHTS for Inhibitors of KCHN2 3.1: Mutant qHTS; Potassium voltage-gated channel subfamily H member 2, brain isoform KCNH2 3.1 (human); 340,000 compounds, 0.95% hits; activity change, % (tested at about 1.8 µM); U2OS KCNH2 3.1, thallium flux FluxOr; stronger effect = lower value; AID 720553, 2013;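 active means maximum activity change below -70%; inconclusive means maximum activity change from -70% to -50%; inactive means maximum activity change above -50%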;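 further: thallium influx rate constant from kinetic fluorescence after stimulation buffer; on the % scale 0 is the no-effect control and ±100 the full control effect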
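Normalized rate constant (relative to positive and negative DMSO controls) derived from a 2 min kinetic fluorescence read after stimulation; U2OS cells expressing the 3.1 isoform via virus at 1.77 x 10^8 /mL.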
MBNL1 CUG block: qHTS Assay for Inhibitors of MBNL1-poly(CUG) RNA binding; TR-FRET MBNL1-His/biotin-(CUG)12 binding, 665/545 ratio; Potency, µM (series often up to 57.5 µM), for the others: at the top dose activity change, negative = inhibition, usual class: inhibitors; Muscleblind-like protein 1 (Homo sapiens), Q9NR56; 280,000 compounds, 0.036% hits; active means well fitted inhibition curve with a large enough effect in the signal ratio, with a control signal flat, not every such curve was filed as active; inconclusive means small, poorly fitted or top-dose-only effect, or effect the other way, or a change in a side signal; inactive means no such curve, though single readings can be large or run the other way; the % refers to the signal ratio; further: potency means the concentration at half of the fitted maximal effect; on the % scale 0 is the no-effect control and ±100 the full control effect
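Inhibition of protein-RNA binding appears as loss of TR-FRET between terbium anti-His antibody on MBNL1-His and streptavidin-XL665 on biotin-(CUG)12. Activity is normalized to buffer-only and uninhibited-complex controls.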
PLK1 PBD inh: qHTS for Inhibitors of PLK1-PDB (polo-like kinase 1 - polo-box domain): Primary Screen; Serine/threonine-protein kinase PLK1 (Homo sapiens), P53350; Plk1 PBD binding of FITC phosphopeptide, fluorescence polarization; Potency, µM, for the others: max response, negative = inhibition, most hits filed as inhibitors; 360,000 compounds, 2.8% hits; AID 720504, 2013; further: potency means the concentration at half of the fitted maximal effect; series mostly up to about 57 µM; on the % scale 0 is the no-effect control and ±100 the full control effect; nearly all actives have a fitted effect of over 65% in size
KCNH2 WT inh: qHTS for Inhibitors of KCHN2 3.1: Wildtype qHTS. Voltage-gated inwardly rectifying potassium channel KCNH2 (Homo sapiens), Q12809. U2OS, BacMam KCNH2, thallium flux FluxOr; stronger effect = lower value. activity change, % at 1.84 µM. 340,000 compounds, 0.37% hits;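 active means maximum activity change below -70%; inconclusive means maximum activity change between -70% and -50%; inactive means maximum activity change above -50%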; further: on the % scale 0 is the no-effect control and ±100 the full control effect
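U2OS cells were transduced with wild-type KCNH2 virus (2.03 x 10^8 / mL) for 4 h at room temperature, then cultured overnight at 37 C. Thallium flux was read with FluxOr dye. Rate constants were normalized to DMSO controls.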
* hit, by the source's call; i = inactive; ? = inconclusive; · = no result shown; [ ] = another dose, or the depositor's remark. Only some compounds are listed: those with a hit (about 3.8% of all), similar ones and a draw of the others. Unless noted, the call rests on the fitted dose curve; in most records, active means well fitted curve in the direction sought with a large enough effect; inconclusive means small, poorly fitted or top-dose-only effect, or another doubt; inactive means no such curve, though single readings can be large; an effect the other way counts as inactive or inconclusive.

SMILES | CBFb RUNX1 block | VDR inhibitor | KCNH2 3.1 block | MBNL1 CUG block | PLK1 PBD inh | KCNH2 WT inh
Cc1nc(-n2nc(C)c(CCC(C)C)c2C)sc1C(=O)Nc1ccc(Cl)cc1 | · | 9% | · | · | · | ·
O=C(Nc1ccc(F)cc1F)c1ccc(-n2cccn2)nc1 | -12% | -27% | 1 | · | -2% | -19
Cn1c(/C(C#N)=C(\O)c2ccc([N+](=O)[O-])cc2)nc2ccccc21 | 13% | ? | 6 | 10% | 24µM* | ·
Nc1c(C(=O)Nc2ccc(F)cc2)sc(=S)n1-c1ccccc1F | 0% | ? | 14 | 0% | 4.7µM* | 1
Cc1nn(CC(=O)NCc2ccc(N(C)C)cc2)c(=O)c2c(C)n(-c3ccc(Cl)cc3)nc12 | · | 0% | · | · | · | ·
CCOC(=O)C1CCCN(C(=O)c2ccc(CS(=O)(=O)c3ccc(C)cc3)o2)C1 (centres undefined) | -9% | -3% | 10 | 4% | -27% | -3
CNC(=O)/C(C#N)=C\c1ccc(CNS(=O)(=O)c2ccc(Cl)cc2)o1 | 0% | ? | 18 | ? | 17µM* | 4
CC(C)CSc1n[nH]c(=S)s1 | 11% | -16% | 14 | -2% | 7.5µM* | -2
O=C(CNC(=O)/C(=C/c1ccccc1)NC(=O)c1ccc(Br)cc1)OCc1ccccc1 | -1% | 7% | -85* | 10% | 0% | i
O=C1NC(=S)SC1=Cc1ccccc1Cl | · | ? | 25 | · | 21µM* | 1
COC(=O)c1ccc(C(=O)Nc2ccc(C(C)C)cc2N)cc1 | 7% | -7% | 14 | -3% | 30µM* | -4
Cc1cccc(NC(=O)CCC(=O)OCc2ccc(Br)cc2)c1 | 2% | -14% | -31 | -8% | 4% | 16
CCC(Sc1nc(C)cc(C)n1)C(=O)NC1=NN=C(c2ccc(C)cc2)CS1 (centres undefined) | -25% | ? | -3 | 10% | -12% | 15
CNC(=O)c1ccccc1 | 6%[21.7 µM] | · | · | · | · | ·
Oc1ccc(NCc2ccccc2OCc2ccccc2F)cc1 | ? | 40µM* | -4 | 2% | -11% | 4
COc1ccc(OC)c(-c2c3c([nH]c(=S)c2C#N)CCCC3)c1 | -2% | 3% | -17 | 14% | 27µM* | -29
Cc1ccc(Sc2ccc(CN3CCCC3)cc2[N+](=O)[O-])cc1 | -5% | -9% | -93* | ? | -2% | 17
CCn1c(C)cc(/C=C2/SC(=S)N(CC(=O)O)C2=O)c1C | -2% | -3% | 5 | ? | 5% | -2
Cc1cc(N2C(=O)C(O)=C(C(=O)c3ccco3)C2c2ccc(O)cc2)no1 (centres undefined) | -5% | -14% | -2 | ? | -11% | -16
COCCNC(=S)NNc1cccc(C(=O)O)c1 | 1% | ? | 10 | -14% | 21µM* | -2
O=[N+]([O-])c1ccc(C(O)CN2CCN(Cc3ccccc3)CC2)cc1 (centres undefined) | · | -1% | -70* | 24% | 1% | -16
CN(Cc1ccccc1)C(=O)c1ccc2c(c1)N(Cc1ccccc1F)C(=O)c1ccccc1S2(=O)=O | · | -4% | · | · | · | ·
O=C(Nc1ccccc1)Nc1nccs1 | 3% | 16% | 24 | 2% | -5% | 0
Cc1nnc(NC(=O)CSc2nnc(-c3ccoc3C)n2CC(C)C)s1 | 5% | ? | 2 | -14% | 27µM* | 7
CCOCCc1nn2c(=O)cc(COC(=O)c3ccccc3NC(=O)C3CCCCC3)nc2s1 | · | 2% | · | · | · | ·
SMILES | CBFb RUNX1 block | VDR inhibitor | KCNH2 3.1 block | MBNL1 CUG block | PLK1 PBD inh | KCNH2 WT inh
O=C(Nc1ccc(Br)cc1)N1CCC(CN2CCCC2)CC1 | · | 16% | · | · | · | ·
O=[N+]([O-])c1ccc(CSc2ncnc3c2ncn3C2OC(CO)C(O)C2O)cc1 (centres undefined) | 11% | · | · | · | · | ·
CSc1ccc(/C=N/NC(=O)CN2CCN(Cc3ccccc3)CC2)cc1 | -2% | -6% | -73* | 12% | -2% | -1
Cc1ccc(N2C(=O)CCSC23C(=O)N(Cc2ccc(F)cc2)c2ccccc23)cc1 (centres undefined) | · | -11% | · | · | · | ·
Cc1cc(Cl)c(O)c(-n2nc3ccccc3n2)c1 | 1% | -25% | -3 | · | 24µM* | -15
CCOc1cc(C(=O)Nc2cccc3cccnc23)cc(OCC)c1OCC | · | -16% | · | · | · | ·
CC1CCN(C(=O)CCCC(=O)N2CCC(C)CC2)CC1 | · | 6% | 20 | -4% | 0% | -71*
Cc1ccc(NC(=O)CN2C(=O)N/C(=C/c3cccn3-c3ccc(C(=O)O)cc3)C2=O)cc1 | · | -9% | -13 | ? | 11µM* | 5
Cc1ccc(NC(=O)C2CCN(c3nc4ccccc4[nH]3)CC2)c(C)c1 | · | 4% | · | · | · | ·
COC1=C(N)C(=O)c2nc(-c3nc(C(=O)O)c(C)c(-c4ccc(OC)c(OC)c4O)c3N)ccc2C1=O | -6% | 14µM* | -5 | ? | -26% | -1
CCOC(=O)C1(CCCc2ccccc2)CCN(Cc2cn(CC)nc2C)CC1 | 6% | 13% | -93* | ? | -13% | -17
CC(C)CC(=O)O/N=C1\C(=O)N(c2ccccc2)c2ccccc21 | -9% | -19% | 3 | -6% | 30µM* | 1
CCO/C=C/C(O)(CNC(=O)c1ccc(C(C)(C)C)cc1)C(F)(F)F (centres undefined) | 21% | 7% | -72* | · | -1% | 6
Cc1cc(C)c(S(=O)(=O)/N=C2\C=C(Nc3ccc(C(=O)O)cc3)C(=O)c3ccccc32)c(C)c1 | · | ? | -20 | ? | ? | 11
Cc1ccccc1-c1n[nH]c(=S)o1 | 5% | -5% | 15 | 112% | -10% | -2
O=c1c2ccccc2n2c(-c3ccc(Cl)cc3)nnc2n1CCc1ccccc1 | · | 12% | · | · | · | ·
CCOC(=O)C(=C1Nc2ccccc2N1)n1c(-c2cnccn2)nc2ccccc21 | · | · | · | · | -9% | ·
COc1ccc(CN2CCC(N(CCc3ccccc3)Cc3ccccc3)CC2)c(OC)c1 | -15% | -22% | -107* | -18% | -6% | -72*
C/C(=C(/CCO)SSCC1CCCO1)N(C=O)Cc1cnc(C)nc1N (centres undefined) | · | 56µM* | -2 | · | 2% | -5
Cc1nc(-c2ccc(Cl)cc2)sc1CCNC(=O)C(=O)Nc1ccc(F)cc1F | · | 6% | · | · | · | ·
